Where “and” joins values, the source holds several entries; their conditions need not be identical. Equal entries are not always repeated. Calls of active or inactive are those of the source. Unless noted, how the calls were made is not given here.
Columns and labels:
[1] = HepG2 liver cancer cell viability effects, profiling panel, resazurin fluorescence, 24 h, PK04 Diversity Set (AID 1172); conditions: higher = more signal; further: test concentration not given here
[2] = basal S. cerevisiae growth modulation, no modifier, primary screen, OD600, strain BY4716, 24 h, basal condition (AID 1173); conditions: OD600, 24 h, higher = more signal, called active from +8 up or from −8 down
[3] = MM1S myeloma cell viability, profiling panel, resazurin fluorescence, basal, 24 h, PK04 Diversity Set (AID 1174); conditions: higher = more signal, called active from +8 up or from −8 down;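 further: MM1S multiple myeloma cell line; test concentration not given here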
[4] = molecular target: Dihydroorotate dehydrogenase (quinone), mitochondrial (Plasmodium falciparum (isolate 3D7)) (UniProt Q08210); assay: PfDHODH enzyme inhibitors, primary screen, biochemical, C-terminal His tag, absorbance 600 nm (AID 1175); conditions: DCIP absorbance 600 nm, higher = more signal, called active from +8 up or from −8 down;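 further: recombinant parasite enzyme with a five histidine tag at its C terminus; test concentration not given here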
Sequence of Dihydroorotate dehydrogenase (quinone), mitochondrial (Plasmodium falciparum (isolate 3D7)) (Q08210 whole entry, looked up): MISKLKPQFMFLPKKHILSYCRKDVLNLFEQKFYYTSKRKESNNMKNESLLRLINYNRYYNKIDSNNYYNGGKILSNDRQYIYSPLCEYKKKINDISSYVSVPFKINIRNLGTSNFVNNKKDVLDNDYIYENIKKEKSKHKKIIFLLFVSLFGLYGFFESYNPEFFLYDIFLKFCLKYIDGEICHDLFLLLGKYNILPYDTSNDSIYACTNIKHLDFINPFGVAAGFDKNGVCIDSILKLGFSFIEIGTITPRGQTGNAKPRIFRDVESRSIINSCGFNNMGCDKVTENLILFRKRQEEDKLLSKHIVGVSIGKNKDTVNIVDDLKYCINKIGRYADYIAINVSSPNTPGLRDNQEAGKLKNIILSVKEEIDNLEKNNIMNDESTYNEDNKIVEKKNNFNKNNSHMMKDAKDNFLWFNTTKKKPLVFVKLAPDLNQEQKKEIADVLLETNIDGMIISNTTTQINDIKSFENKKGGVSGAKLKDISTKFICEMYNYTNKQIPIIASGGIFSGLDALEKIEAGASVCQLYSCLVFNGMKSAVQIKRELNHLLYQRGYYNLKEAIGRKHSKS

[5] = P. aeruginosa biofilm formation inhibitors, primary screen, strain PAO1, LB-PBS medium, absorbance 600 nm (AID 1176); further: test concentration not given here; conditions: P. aeruginosa PAO1 growth/biofilm, A600, 12 h; higher = more signal
[6] = S. cerevisiae RM11-1a growth modifiers, primary screen, strain RM11-1a, OD600, basal, 24 h (AID 1177); conditions: OD600, 24 h, higher = more signal, called active from +8 up or from −8 down;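 further: cultures grown under basal conditions with no added stressor; test concentration not given here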
[7] = E. coli acrAB mutant growth effects, primary screen, E. coli filamentation inducers, strain DRC39, OD650, 24 h (AID 1178); conditions: higher = more signal, called active from +8 up or from −8 down;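 further: growth measured as culture turbidity by optical density at 650 nm; test concentration not given here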
[8] = E. coli acrAB mutant growth effects, primary screen, E. coli filamentation inducers, strain DRC39, OD650, 48 h (AID 1179);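 further: screen aims at cell division blockers that make cells filament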; conditions: E. coli DRC39 delta-acrAB growth, higher = more signal, called active from +8 up or from −8 down
[9] = RPMI8226 myeloma cell viability, profiling panel, resazurin fluorescence, basal, 24 h, PK04 Diversity Set (AID 1180); conditions: higher = more signal;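 further: RPMI8826 multiple myeloma cell line at 5000 cells per well; test concentration not given here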
[10] = molecular target: E3 ubiquitin-protein ligase XIAP (Homo sapiens) (UniProt P98170); assay: XIAP binders, primary screen, biophysical, small-molecule microarray, fluorescence 635 nm (AID 1181); conditions: small-molecule microarray binding, higher = more signal;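 further: score merges 667 nm emission and signal to noise over triplicate slides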
Sequence of E3 ubiquitin-protein ligase XIAP (Homo sapiens) (P98170 whole entry, looked up): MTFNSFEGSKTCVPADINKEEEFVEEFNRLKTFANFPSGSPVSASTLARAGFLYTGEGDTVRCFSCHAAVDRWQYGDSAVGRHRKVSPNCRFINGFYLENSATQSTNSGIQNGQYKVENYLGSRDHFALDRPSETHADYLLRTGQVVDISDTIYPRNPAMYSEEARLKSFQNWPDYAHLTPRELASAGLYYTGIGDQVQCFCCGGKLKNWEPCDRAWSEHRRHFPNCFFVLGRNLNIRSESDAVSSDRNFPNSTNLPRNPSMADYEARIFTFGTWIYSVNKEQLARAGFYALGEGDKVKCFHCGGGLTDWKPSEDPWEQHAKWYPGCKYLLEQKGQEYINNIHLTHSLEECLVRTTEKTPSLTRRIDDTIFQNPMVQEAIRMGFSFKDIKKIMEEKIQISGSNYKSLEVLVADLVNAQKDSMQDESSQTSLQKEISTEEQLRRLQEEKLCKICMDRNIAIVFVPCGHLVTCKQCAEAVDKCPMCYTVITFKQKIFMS

Row | Compound | z-score [1] | z-score [2] | z-score [3] | composite z-score [4] | z-score [5] | z-score [6] | z-score [7] | z-score [8] | z-score [9] | composite z-score [10]
1 | CC(C)CON=C1C[C@@H](O)[C@@H](O)[C@@H]2[C@@H]3C(=O)N(c4cccc(Oc5ccccc5)c4)C(=O)[C@@H]3CC[C@H]12 | 0.608 | 0.121 (inactive) | 0.768 (inactive) | -0.564 (inactive) | 0.34 (inactive) | 0.79 (inactive) | 0.85 (inactive) | 0.0947 (inactive) | 1.33 | -0.055
2 | C=CCN(CCCC)C(=O)C1N(C(C)(C)CO)C(=O)C2C(C(=O)O)C3C=CC21O3 (stereo not given) | 0.043 and 0.688 | 0.709 (inactive) and -0.0821 (inactive) | -0.0251 (inactive) and -0.847 (inactive) | -1.46 (inactive) and 0.0326 (inactive) | 0.385 (inactive) and 0.0126 (inactive) | -0.902 (inactive) and -1.02 (inactive) | 0.378 (inactive) and 0.096 (inactive) | 0.0298 (inactive) and -0.182 (inactive) | -0.131 and -0.803 | -0.162 and -0.195
3 | C=CC[C@@H](O)c1ccc(OCCO)cc1 | -0.369 and -0.32 | -5.91 (inactive) and -1.94 (inactive) | -1.12 (inactive) and -0.281 (inactive) | -0.744 (inactive) and -1.16 (inactive) | 0.674 (inactive) and 0.945 (inactive) | -1.1 (inactive) and -1.56 (inactive) | 0.0207 (inactive) and 0.149 (inactive) | 0.433 (inactive) and 0.571 (inactive) | 0.0629 and 0.237 | -0.31 and -0.102
4 | C=CCN(Cc1ccccc1)C(=O)C1N(C(C)(C)CO)C(=O)C2C(C(=O)O)C3C=CC21O3 (stereo not given) | -0.767 and 0.937 | 0.424 (inactive) and -0.874 (inactive) | -0.796 (inactive) and 0.0609 (inactive) | 1.25 (inactive) and 0.316 (inactive) | -0.112 (inactive) and -0.193 (inactive) | -1.32 (inactive) and -0.417 (inactive) | -0.0429 (inactive) and 0.296 (inactive) | -0.0639 (inactive) and 0.0039 (inactive) | -0.699 and 0.447 | 0.0322 and -0.328
5 | C[C@@H]1CN2[C@@H](CC[C@@H](C)[C@@H]2c2ccc(Br)cc2)C(=O)O1 | 0.0519 and -0.598 | 0.214 (inactive) and -2.02 (inactive) | 0.475 (inactive) and -0.181 (inactive) | 0.694 (inactive) and -1.1 (inactive) | -0.188 (inactive) and 0.417 (inactive) | 0.999 (inactive) and -1.13 (inactive) | 0.322 (inactive) and 0.819 (inactive) | -1.32 (inactive) and -0.313 (inactive) | 0.967 and -0.0883 | 0.118 and 0.166
6 | CCOC(=O)C[C@H]1[C@H](OC(=O)c2ccccc2-c2ccccc2)[C@@H](NC(=O)Cc2ccc(OC)cc2)c2cc(OCCCO)ccc2N1C(=O)Cc1ccc(OC)cc1 | 1.5 and 0.156 | 0.324 (inactive) and 0.67 (inactive) | 0.783 (inactive) and 0.0875 (inactive) | 1.08 (inactive) and 0.343 (inactive) | 0.531 (inactive) | 0.6 (inactive) and 0.0342 (inactive) | 1.56 (inactive) and -0.539 (inactive) | 0.949 (inactive) and -0.39 (inactive) | 0.844 and 0.125 | 0.202 and -0.188
7 | C=CCN(CCCCC)C(=O)C1N(c2c(Cl)cccc2CO)C(=O)C2C(C(=O)O)C3C=CC21O3 (stereo not given) | -1.63 and -0.873 | 0.0191 (inactive) and -0.402 (inactive) | -1.48 (inactive) and -0.932 (inactive) | 0.564 (inactive) and -1.24 (inactive) | -0.441 (inactive) and -0.578 (inactive) | 0.501 (inactive) and 0.477 (inactive) | -0.957 (inactive) and -1.11 (inactive) | -0.992 (inactive) and -1.16 (inactive) | -1.52 and -1.3 | -0.237 and -0.0414
8 | O=C1NC(=O)C2C1C=CC(C(O)c1ccc([N+](=O)[O-])cc1)N2Nc1ccc(Cl)cc1Cl (stereo not given) | -1.01 and 0.266 | -8.52 (active) and -8.8 (active) | 0.52 (inactive) and -0.103 (inactive) | -0.87 (inactive) and -1.11 (inactive) | 2.4 (inactive) and 2.49 (inactive) | -0.728 (inactive) and -1.12 (inactive) | -0.0259 (inactive) and 0.6 (inactive) | -0.568 (inactive) and 0.615 (inactive) | 0.425 and 0.122 | -0.0102 and 0.0975
